Test results reported in PubChem BioAssay (NCATS).
Results filed as inconclusive are left out. Activity calls are given as the source filed them. Calls follow the shape of the dose curve; as a rule, active = well fitted curve in the direction sought with a large enough effect; inconclusive = small, poorly fitted or top-dose-only effect, or another doubt; inactive = no such curve, though single readings can be large; an effect the other way counts as inactive or inconclusive.

Experiments:
C33A = assay: Primary qHTS to identify gynecologic anti-cancer compounds using libraries of approved drugs and bioactive compounds (AID 1345084); conditions: Gynecologic cancer cell panel viability, ATPlite luminescence, 48 h; series mostly up to 57.5 µM; also: nearly all actives have a fitted effect of over 55% in size
In short: (§1)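 ATP-based viability (ATPlite), 1,000 cells/well, 16 h pre-incubation, 48 h compound at 37 C, 5% CO2, 15 min RT before read.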

CAOV3 = assay: as above; conditions: Gynecologic cancer cell panel viability, ATPlite luminescence, 48 h; series mostly up to 57.5 µM
In short: as §1

CASKI = assay: as above; conditions: Gynecologic cancer cell panel viability, ATPlite luminescence, 48 h; series mostly up to 57.5 µM
In short: as §1

Es-2 = assay: as above; conditions: Gynecologic cancer cell panel viability, ATPlite luminescence, 48 h; series mostly up to 57.5 µM
In short: as §1

HeLa = assay: as above; conditions: Gynecologic cancer cell panel viability, ATPlite luminescence, 48 h; series mostly up to 57.5 µM
In short: as §1

Hek293T = assay: as above; conditions: Gynecologic cancer cell panel viability, ATPlite luminescence, 48 h, control line for the selectivity index; series mostly up to 57.5 µM
In short: as §1

JEG-3 = assay: as above; conditions: Gynecologic cancer cell panel viability, ATPlite luminescence, 48 h; series mostly up to 57.5 µM
In short: as §1

OV90 = assay: as above; conditions: Gynecologic cancer cell panel viability, ATPlite luminescence, 48 h; series mostly up to 57.5 µM
In short: as §1

PA-1 = assay: as above; conditions: Gynecologic cancer cell panel viability, ATPlite luminescence, 48 h; series mostly up to 57.5 µM
In short: as §1

SKOV3 = assay: as above; conditions: Gynecologic cancer cell panel viability, ATPlite luminescence, 48 h; series mostly up to 57.5 µM
In short: as §1

Tov-21-G = assay: as above; conditions: Gynecologic cancer cell panel viability, ATPlite luminescence, 48 h; series mostly up to 57.5 µM
In short: as §1

Tov112D = assay: as above; conditions: Gynecologic cancer cell panel viability, ATPlite luminescence, 48 h; series mostly up to 57.5 µM
In short: as §1

[1] = Drug repurposing screens with cells derived from glioblastoma tumor samples (AID 1345199); conditions: GBM patient neurospheres viability, ATP luminescence, 48 h; also: nearly all actives have a fitted effect of over 40% in size
In short: (§2)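 Primary testing used CD133+ neurospheres from four GBM patients, seven concentrations, 48 h exposure and ATP-based viability; confirmation added three slower-growing patient lines.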

astro = assay: as above; conditions: viability, ATP luminescence, 48 h; series mostly up to 45.9 µM
In short: as §2
% is scaled to controls: 0 for no effect and ±100 for the full control effect.

COc1cc(C2Oc3c(OC)cc(CCCO[C@@H]4O[C@H](CO)[C@@H](O)[C@H](O)[C@H]4O)cc3C2CO)ccc1O (stereo partly specified)
inactive: Potency (C33A) | Potency (CAOV3) | Potency (CASKI) | Potency (Es-2) | Potency (HeLa) | Potency (Hek293T) | Potency (JEG-3) | Potency (OV90) | Potency (PA-1) | Potency (SKOV3) | Potency (Tov-21-G) | Potency (Tov112D)

C=CC1(C)C=C2C(O)CC3C(C)(C(=O)O)CCCC3(C)C2CC1 (stereo unspecified)
inactive: Potency (C33A) | Potency (CAOV3) | Potency (CASKI) | Potency (Es-2) | Potency (HeLa) | Potency (Hek293T) | Potency (JEG-3) | Potency (OV90) | Potency (PA-1) | Potency (SKOV3) | Potency (Tov-21-G) | Potency (Tov112D)

C/C=C/C=C/C=C/C(=O)O[C@@H]1C=C(CO)C(O)(C(=O)O)[C@@]2(C)CCCC(C)(C)[C@H]12 (stereo partly specified)
inactive: Potency (C33A) | Potency (CAOV3) | Potency (CASKI) | Potency (Es-2) | Potency (HeLa) | Potency (Hek293T) | Potency (JEG-3) | Potency (OV90) | Potency (PA-1) | Potency (SKOV3) | Potency (Tov-21-G) | Potency (Tov112D)

COc1cccc(-n2nc(C(=O)O)cc2-c2ccc(C3CCCCC3)c(Cl)c2)c1
inactive: Potency (C33A) | Potency (CAOV3) | Potency (CASKI) | Potency (Es-2) | Potency (HeLa) | Potency (Hek293T) | Potency (JEG-3) | Potency (OV90) | Potency (PA-1) | Potency (SKOV3) | Potency (Tov-21-G) | Potency (Tov112D)

CC(=O)OC[C@@]12[C@H](O)C[C@]3(C)C(=CCC4[C@@]5(C)CC[C@H](O[C@@H]6O[C@H](C(=O)O)[C@@H](O[C@@H]7O[C@H](CO)[C@@H](O)[C@H](O)[C@H]7O)[C@H](O)[C@H]6O[C@@H]6O[C@H](CO)[C@@H](O)[C@H](O)[C@H]6O)[C@](C)(CO)C5CC[C@]43C)[C@@H]1CC(C)(C)[C@@H](OC(C)=O)[C@@H]2O (stereo partly specified)
inactive: activity change, negative = cytotoxicity (C33A) -7.61% [at 11.6 µM] | activity change, negative = cytotoxicity (CAOV3) 8.05% [at 11.6 µM] | activity change, negative = cytotoxicity (CASKI) 5.42% [at 11.6 µM] | activity change, negative = cytotoxicity (Es-2) 3.37% [at 11.6 µM] | activity change, negative = cytotoxicity (HeLa) 2.68% [at 11.6 µM] | activity change, negative = cytotoxicity (Hek293T) 0.0542% [at 11.6 µM] | activity change, negative = cytotoxicity (JEG-3) -2.75% [at 11.6 µM] | activity change, negative = cytotoxicity (OV90) -1.56% [at 11.6 µM] | activity change, negative = cytotoxicity (PA-1) 0.948% [at 11.6 µM] | activity change, negative = cytotoxicity (SKOV3) 8.16% [at 11.6 µM] | activity change, negative = cytotoxicity (Tov-21-G) 2.04% [at 11.6 µM] | activity change, negative = cytotoxicity (Tov112D) 1.86% [at 11.6 µM]

COc1cc(/C=C/C(=O)OC2[C@H](O)CC(O)(C(=O)O)C[C@H]2O)ccc1O (stereo partly specified)
inactive: Potency (C33A) | Potency (CAOV3) | Potency (CASKI) | Potency (Es-2) | Potency (HeLa) | Potency (Hek293T) | Potency (JEG-3) | Potency (OV90) | Potency (PA-1) | Potency (SKOV3) | Potency (Tov-21-G) | Potency (Tov112D)

Cn1c(=O)c2nc(/C=C/c3cccc(Cl)c3)n(C)c2n(C)c1=O
inactive: Potency (C33A) | Potency (CAOV3) | Potency (CASKI) | Potency (Es-2) | Potency (HeLa) | Potency (Hek293T) | Potency (JEG-3) | Potency (OV90) | Potency (PA-1) | Potency (SKOV3) | Potency (Tov-21-G) | Potency (Tov112D)

O=C(C1CC1)N1CC[C@@H](Cc2n[nH]c(=O)n2-c2ccc(-c3ccc4occc4c3)cc2)C1
inactive: Potency (C33A) | Potency (CAOV3) | Potency (CASKI) | Potency (Es-2) | Potency (HeLa) | Potency (Hek293T) | Potency (JEG-3) | Potency (OV90) | Potency (PA-1) | Potency (SKOV3) | Potency (Tov-21-G) | Potency (Tov112D)

CNC(=O)COC(=O)NCCC1CCN(c2cccc(C)n2)CC1
inactive: Potency (C33A) | Potency (CAOV3) | Potency (CASKI) | Potency (Es-2) | Potency (HeLa) | Potency (Hek293T) | Potency (JEG-3) | Potency (OV90) | Potency (PA-1) | Potency (SKOV3) | Potency (Tov-21-G) | Potency (Tov112D)

CC1(C)CC[C@]2(C(=O)O[C@@H]3O[C@H](CO)[C@@H](O)[C@H](O)[C@H]3O)CC[C@]3(C)C(=CCC4[C@@]5(C)C[C@@H](O)[C@H](O)[C@@](C)(CO)C5CC[C@]43C)C2C1 (stereo partly specified)
inactive: Potency (C33A) | Potency (CAOV3) | Potency (CASKI) | Potency (Es-2) | Potency (HeLa) | Potency (Hek293T) | Potency (JEG-3) | Potency (OV90) | Potency (PA-1) | Potency (SKOV3) | Potency (Tov-21-G) | Potency (Tov112D)

NCCCC[C@H](NC(=O)[C@@H]1Cc2ccccc2CN1C(=O)CCC(=O)c1ccccc1)C(=O)NCC(c1ccccc1)c1ccccc1
inactive: Potency (C33A) | Potency (CAOV3) | Potency (CASKI) | Potency (Es-2) | Potency (HeLa) | Potency (Hek293T) | Potency (JEG-3) | Potency (OV90) | Potency (PA-1) | Potency (SKOV3) | Potency (Tov-21-G) | Potency (Tov112D)

C[C@@H]1C[C@H]2[C@@H]3CCC4=CC(=O)C=C[C@]4(C)[C@@]3(F)[C@@H](O)C[C@]2(C)[C@@]1(O)C(=O)COP(=O)(O)O
inactive: Potency (C33A) | Potency (CAOV3) | Potency (CASKI) | Potency (Es-2) | Potency (HeLa) | Potency (Hek293T) | Potency (JEG-3) | Potency (OV90) | Potency (PA-1) | Potency (SKOV3) | Potency (Tov-21-G) | Potency (Tov112D) | activity, negative = cell killing ([1]; at 45.9 µM (top of the series), tumour line B) -3.61% | activity, negative = cell killing ([1]; at 45.9 µM (top of the series), tumour line D) 1.29% | activity, negative = cell killing ([1]; at 46 µM (top of the series), tumour line A) -0.902% | activity, negative = cell killing ([1]; at 46.1 µM (top of the series), tumour line C) -0.678% | Potency (astro)

C[C@@H]1C(=O)O[C@H]2[C@H]1CC[C@@]1(C)C(=O)C=C[C@](C)(O)[C@H]21
inactive: Potency (C33A) | Potency (CAOV3) | Potency (CASKI) | Potency (Es-2) | Potency (HeLa) | Potency (Hek293T) | Potency (JEG-3) | Potency (OV90) | Potency (PA-1) | Potency (SKOV3) | Potency (Tov-21-G) | Potency (Tov112D)
